Source: PubChem BioAssay (several laboratories)
Sampled rows, rich in hits. Any-hit rate of the full collection: about 1.5%.
NTR1 ag – activates human neurotensin receptor 1; NTR1-U2OS beta-arrestin-GFP spot imaging, agonist mode; P30989; AID 493036; 0.17% of 330,000 active; activation, % at 20 µM;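 active = activation at or above 40% of the spot to cytoplasm intensity ratio, with at least 20 cells analyzed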;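 also: 0% = DMSO without peptide and 100% = 100 nM NTR1 peptide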
B2AR ag – agonists of human beta-2 adrenergic receptor inducing internalization; P07550; 0.43% of 340,000 active; response, % (test concentration not listed); Am2.2-beta2AR cells, FAP receptor internalization, flow cytometry; AID 504454;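 active = response above a set limit, near 3 SD of response in nonfluorescent compounds, cut at about 42% in these data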
ABHD5 PLIN5 PPI – ABHD5-PLIN5 protein interaction inhibition; Q00G26+Q8WTS1; Split G. princeps luciferase complementation, luminescence, 4 h; inhibition, % at 4 µM; 0.78% of 360,000 active; AID 602281;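 active = inhibition above the mean inhibition across every tested compound plus 3 SD, cut at about 22% in these data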;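 also: 0% = DMSO only wells and the 100% control is not disclosed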
TLR9-MyD88 block – blocks human TLR9 binding to MyD88; Q9NR96+Q99836; CHO BLA complementation TLR9-MyD88, CCF4 FRET ratio; inhibition, % at 4.98 µM; 0.21% of 340,000 active; AID 504734;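 active = inhibition above the mean over all tested compounds plus 3 SD, cut at about 21% in these data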;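 also: 0% = DMSO only wells and 100% = clavulanate BLA inhibitor control wells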
TLR4-MyD88 BLA – blocks binding of human TLR4 to MyD88 | 0.18% of 200,000 active | HeLa CL3-4 TLR4/MyD88 BLA complementation, FRET ratio | inhibition, % at 8.4 µM | O00206+Q99836; in the data active = inhibition above about 25%;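 also: 0% = vehicle and 100% = reference inhibitor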
NOD2-RIPK2 inh – blocks binding of human NOD2 to RIPK2; 0.38% of 360,000 active; O43353; inhibition, % at 4.98 µM; AID 624267; CHO BLA complementation NOD2-RIPK2, CCF4 ratio; in the data active = inhibition above about 21%;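 also: 0% = vehicle only and 100% = reference blocker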
ABHD5-PLIN5 conf – ABHD5-PLIN5 interaction inhibition, confirmed. biochemical ABHD5-PLIN5 interaction, luminescence. shares compounds with ABHD5 PLIN5 PPI. 67% of 2,200 active. inhibition, % at 4 µM; in the data active = inhibition above about 23%;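 also: 0% = DMSO vehicle wells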
HNF4 split-luc – active in HNF4 split-luciferase counter-screen for ABHD5-PLIN5 inhibitors; shares compounds with ABHD5 PLIN5 PPI; HNF4 dimerization, luminescence, biochemical; inhibition, % at 4 µM; 77% of 2,200 active;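 active = mean inhibition across replicate wells exceeding the computed hit threshold, cut at about 13% in these data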;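 also: light from luciferase halves that rejoin when HNF4 fusion proteins dimerize; 0% = DMSO only wells and the 100% control is not given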
Active calls of the source: *; . = not tested or not shown.

SMILES | NTR1 ag | B2AR ag | ABHD5 PLIN5 PPI | TLR9-MyD88 block | TLR4-MyD88 BLA | NOD2-RIPK2 inh | ABHD5-PLIN5 conf | HNF4 split-luc
O=C(NCc1ccccc1)C(c1ccc(C(F)(F)F)cc1)n1c(=O)c(-c2ccccc2)nc2ccccc21 (centres undefined) | . | . | -3 | . | . | 3 | . | .
CC(C)C[C@H](N)c1nnc(S(=O)(=O)Cc2cccc(F)c2)o1 | 3 | 1 | 38* | -1 | 14 | 10 | 42* | 76*
COc1ccccc1-c1ncn(Cc2cccc(-c3ccccc3)c2)c1CC(C)C | . | . | -11 | . | . | -15 | . | .
Cc1ccccc1Oc1nc2c(C)cccn2c(=O)c1/C=C(\C#N)C(=O)NC1CCS(=O)(=O)C1 (centres undefined) | 3 | 3 | 46* | -1 | . | -4 | 62* | 49*
O=C(NCC1CC1)C1Cc2c(-c3ccccc3Oc3ccccc3)ccnc2O1 (centres undefined) | . | . | 10 | . | . | 9 | . | .
Cc1ccc(CSc2nc3c(c(N(C)C)n2)CCCC3)cc1 | 8 | -5 | -4 | 3 | 3 | -10 | . | .
CCC[C@H]1CN(c2ccccc2)C(=O)[C@@H]1CC(=O)Nc1ccc(Br)cc1 | . | . | -9 | 4 | . | 6 | . | .
COc1ccccc1-c1cc(SC)c(C#N)c(=O)o1 | 2 | -2 | 67* | -2 | 6 | 1 | 89* | 93*
CC(C)C(=O)N1CCC1(C)C(=O)Nc1cc(-c2ccccc2)nn1C (centres undefined) | . | . | -5 | . | . | -5 | . | .
Cc1ccnc(Nc2nc(-c3ccc(Cl)cc3)cs2)c1 | 10 | -2 | 0 | -11 | . | -15 | . | .
Cc1cccc2c1NC(=O)/C2=C\C(=O)c1cccs1 | 28 | 8 | 53* | -2 | 7 | 7 | 78* | 85*
CSCCC(NC(=O)c1ccco1)C(=O)NNC(=O)c1n[nH]c(=O)c2ccccc12 (centres undefined) | -1 | -2 | 66* | -3 | . | -2 | 4 | 4
O=C(/C=C\c1ccc(-c2ccccc2)o1)c1ccccc1 | 0 | 16 | 38* | 6 | 15 | -9 | 67* | 90*
O=C(COC(=O)c1cc(-c2cccs2)nc2ccccc12)NCc1ccco1 | 3 | -6 | 17 | 3 | 5 | 0 | . | .
CCCCNC(=O)c1nc(C2CCN(S(=O)(=O)c3cccc(C(F)(F)F)c3)CC2)oc1-c1ccccc1 | . | . | 9 | . | . | -4 | . | .
Cc1ccc(S(=O)(=O)c2ncccc2[N+](=O)[O-])cc1 | 30 | -74 | 43* | 11 | . | 21 | 55* | 70*
CCOC(=O)C1(C)CCCN(C(=O)c2ccccc2OC(F)(F)F)C1 (centres undefined) | . | . | 2 | . | . | -9 | . | .
COc1ccc(CN(C)C(=O)[C@H]2O[C@@H](n3ccc(N)nc3=O)[C@H](O)[C@@H]2O)cc1OC | . | . | 4 | . | . | -6 | . | .
COc1cccc(NC(=O)Cc2ccccc2)c1 | -2 | 6 | 0 | 0 | 1 | -10 | . | .
Cc1cccn2c(=O)c3cc(C(=O)NCc4ccco4)c(=N)n(C(C)C)c3nc12 | 6 | 6 | 27* | -4 | -3 | -5 | 6 | 18*
CCOC(=O)N(C)c1c(CC)nc2c(OCc3ccc(Cl)cc3)cccn12 | . | . | 11 | . | . | 2 | . | .
N#CNC(=Nc1ccccc1)SCc1ccc(C(=O)O)cc1 | 2 | 0 | -1 | 4 | -14 | 7 | . | .
O=C(c1cc(C2CC2)nn1-c1ccccc1)N1CCN(S(=O)(=O)c2ccccc2F)CC1 | . | . | 6 | -8 | . | -7 | . | .
O=C(c1ccc(N2CCCCC2)c([N+](=O)[O-])c1)N1CCOCC1 | -1 | -14 | 0 | -4 | 6 | -7 | . | .
COc1ccc(/C=C/c2cc(O)cc(O[C@@H]3O[C@H](CO)[C@@H](O)[C@H](O)[C@H]3O)c2)cc1O | . | . | 1 | . | . | -18 | . | .
SMILES | NTR1 ag | B2AR ag | ABHD5 PLIN5 PPI | TLR9-MyD88 block | TLR4-MyD88 BLA | NOD2-RIPK2 inh | ABHD5-PLIN5 conf | HNF4 split-luc
O=C1Nc2ccccc2/C1=C/c1ccccc1Cl | 6 | 10 | 27* | 10 | . | 3 | 40* | 26*
C[C@H](CO)N1C[C@H](C)[C@@H](CN(C)Cc2ccc(Oc3ccccc3)cc2)Oc2c(NC(=O)C3CC3)cccc2C1=O | 16 | 28 | 28* | -1 | . | 9 | 9 | 4
CCCNC(=O)C1(C)CCN(C(=O)c2ccc(OC)cc2OC)C1 (centres undefined) | . | . | 6 | . | . | -12 | . | .
COc1ccc(-c2cc(C(F)(F)F)nc(S(=O)(=O)CCCC(=O)Nc3cccnc3Cl)n2)cc1OC | . | 34 | 24* | 10 | 18 | 11 | 33* | 50*
CC1(C(=O)Nc2cccc(OC(F)(F)F)c2)Cc2c(-c3cccc(C(N)=O)c3)ccnc2O1 (centres undefined) | . | . | 4 | . | . | 1 | . | .
Cc1nnc(N=c2ssnc2Cl)o1 | 4 | 0 | 47* | 3 | . | -9 | 98* | 110*
COc1ccc(CCNC(=O)/C=C/c2ccc3ccccc3n2)cc1OC | -1 | 7 | 25* | 12 | . | -8 | 32* | 18*
CC(Sc1ccsc1[N+](=O)[O-])C(=O)NCc1ccco1 (centres undefined) | 0 | 3 | 28* | -6 | -2 | -7 | 10 | 21*
CN1CCOc2c1cnn(CCO)c2=O | . | . | 1 | . | . | -7 | . | .
Cc1cccn2c(=O)c3cc(C(=O)NCCc4ccccc4)c(=N)n(Cc4ccco4)c3nc12 | 57* | 0 | 26* | 1 | . | 7 | 6 | 17*
N#CC1=C(N)NC(=S)C(C(N)=O)C1c1ccc(Cl)cc1Cl (centres undefined) | 1 | -2 | 57* | 9 | 10 | 9 | 13 | 101*
COc1ccc(-c2sc3cc(OC)ccc3c2-c2ccc(OCCN3CCCCC3)cc2)cc1 | . | . | 25* | . | . | 4 | 8 | -2
Cc1ccccc1C(=O)N(C)[C@H]1C[C@H]2c3[nH]c4ccccc4c3CCN2C[C@H]1[C@H](C)O | . | . | -6 | . | . | -8 | . | .
CCCNC(=O)C1(C)CCN(C(=O)c2ccc(C)c(F)c2)C1 (centres undefined) | . | . | 0 | . | . | -2 | . | .
CCNC(=O)C1(C)CCCN(C(=O)Cc2ccc(OC)c(OC)c2)C1 (centres undefined) | . | . | 10 | . | . | -21 | . | .
S=c1cn[nH]c2ccccc12 | . | 0 | 4 | -3 | . | -12 | . | .
Cc1cc2c(c(=O)n1Cc1ccco1)C(c1cccnc1)C(C#N)=C(N)O2 (centres undefined) | 2 | 10 | 42* | -12 | -8 | -5 | 9 | 24*
O=C(/C=C/c1cccc2ccccc12)c1ccncc1 | . | 20 | 65* | -1 | -7 | 11 | 96* | 96*
